Assay results published in PubChem BioAssay (Tox21).
Unmarked numbers belong to inactive results. Records with an inconclusive call do not appear. Where a call stands in place of a potency, no number is given. Active and inactive are the calls of the source. Unless noted, the call rests on the fitted dose curve; in most records, active means well fitted curve in the direction sought with a large enough effect in the repeat runs; inconclusive means weak or mixed curves; inactive means no such curve, though single readings can be large; an effect the other way counts as inactive or inconclusive.

Legend:
[1] = qHTS assay to identify small molecule agonists of the TGF-beta/Smad signaling pathway (AID 1346859; active means well fitted activation curve with a large enough effect in the signal ratio in the repeat runs, not every such curve was filed as active; the % refers to the signal ratio; further: series mostly up to about 77 µM)
How it was run: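 Each well held 4,000 SBE-bla HEK 293T cells incubated overnight before compound addition; 5 hr later the cleavable FRET substrate went on for 2 hr at room temperature, and fluorescence was read at two emissions.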

[2] = molecular target: Thyrotropin-releasing hormone receptor (Homo sapiens) (UniProt P34981); assay: qHTS assay to identify small molecule antagonists of the thyrotropin-releasing hormone receptor (TRHR) signaling pathway (AID 1346877; active means well fitted inhibition curve with a large enough effect in the repeat runs, not every such curve was filed as active; further: series mostly up to about 51 µM)
Sequence of Thyrotropin-releasing hormone receptor (Homo sapiens) (P34981 whole entry, looked up): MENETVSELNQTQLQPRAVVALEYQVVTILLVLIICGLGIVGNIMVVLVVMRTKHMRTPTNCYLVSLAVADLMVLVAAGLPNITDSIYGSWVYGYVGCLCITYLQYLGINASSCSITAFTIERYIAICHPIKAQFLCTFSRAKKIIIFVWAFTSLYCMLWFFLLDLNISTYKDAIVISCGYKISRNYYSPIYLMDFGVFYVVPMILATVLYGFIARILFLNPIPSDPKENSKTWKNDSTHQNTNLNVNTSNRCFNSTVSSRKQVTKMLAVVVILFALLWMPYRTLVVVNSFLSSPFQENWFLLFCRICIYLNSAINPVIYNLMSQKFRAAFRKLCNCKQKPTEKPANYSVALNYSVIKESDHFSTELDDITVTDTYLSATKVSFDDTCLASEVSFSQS
How it was run: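 Kinetic fluorescence (3 min, 1 s resolution) following stimulation with TRH at 1 nM final; HEK293 cells bearing human TRHR; 5 min compound preincubation at RT; concentration-response over 15 points, triplicates.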

[3] = molecular target: Thyrotropin-releasing hormone receptor (Homo sapiens) (UniProt P34981); assay: qHTS assay to identify small molecule agonists of the thyrotropin-releasing hormone receptor (TRHR) signaling pathway (AID 1346891; calls by dose curve; further: series mostly up to about 58 µM)
How it was run: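 Screening of agonists relied on calcium signalling in HEK293 cells expressing human TRHR: dye loading 2 h at 37 °C preceded compound addition and a 3-min fluorescence time course.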

[4] = Human pregnane X receptor (PXR) small molecule agonists, qHTS cell viability counter screen (AID 1346977); further: nearly all actives have a fitted effect of over 50% in size
How it was run: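 Tox21 qHTS format; PXR-Luc HepG2, 2,000/well, charcoal-stripped FBS 5%. Cpd exposure 24hr. Read: CellTiter-Fluor fluorescence, multiplexed with luciferase.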

[5] = Caspase-3/7 induction in HepG2 cells by small molecules, qHTS assay (AID 1346978); further: nearly all actives have a fitted effect of over 15% in size
How it was run: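 Caspase-3/7 induction was measured by Caspase-Glo 3/7 luminescence (30 min, room temperature) after a 17 hr compound exposure of wild-type HepG2 cells seeded at 2,000 per well and pre-incubated 5 hr.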

[6] = Caspase-3/7 induction in CHO-K1 cells by small molecules, qHTS cell viability counter screen (AID 1346979); further: nearly all actives have a fitted effect of over 35% in size
How it was run: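 CellTiter-Fluor viability check, qHTS format: wild-type CHO-K1, 16hr compound treatment, 1hr reagent incubation, fluorescence read.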

[7] = Caspase-3/7 induction in CHO-K1 cells by small molecules, qHTS assay (AID 1346980); further: nearly all actives have a fitted effect of over 15% in size
How it was run: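 Luminescent Caspase-Glo 3/7 read (30min, room temperature) quantified apoptosis induction. Cells were wild-type CHO-K1, treated with compound for 17hr at 37 C and 5% CO2.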

[8] = Caspase-3/7 induction in HepG2 cells by small molecules, qHTS cell viability counter screen (AID 1346981); further: series mostly up to about 92 µM; nearly all actives have a fitted effect of over 30% in size
How it was run: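 In this quantitative HTS counter screen, compounds delivered in DMSO were left on unmodified HepG2 cells for 16 hr at 37 C. Viability was then determined fluorometrically with CellTiter-Fluor, in parallel with caspase-3/7 induction in the same wells.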

[9] = molecular target: Nuclear receptor subfamily 1 group I member 2 (Homo sapiens) (UniProt O75469); assay: Human pregnane X receptor (PXR) small molecule agonists, qHTS assay (AID 1346982); further: nearly all actives have a fitted effect of over 35% in size; further: potency means the concentration at half of the fitted maximal effect
Sequence of Nuclear receptor subfamily 1 group I member 2 (Homo sapiens) (O75469 whole entry, looked up): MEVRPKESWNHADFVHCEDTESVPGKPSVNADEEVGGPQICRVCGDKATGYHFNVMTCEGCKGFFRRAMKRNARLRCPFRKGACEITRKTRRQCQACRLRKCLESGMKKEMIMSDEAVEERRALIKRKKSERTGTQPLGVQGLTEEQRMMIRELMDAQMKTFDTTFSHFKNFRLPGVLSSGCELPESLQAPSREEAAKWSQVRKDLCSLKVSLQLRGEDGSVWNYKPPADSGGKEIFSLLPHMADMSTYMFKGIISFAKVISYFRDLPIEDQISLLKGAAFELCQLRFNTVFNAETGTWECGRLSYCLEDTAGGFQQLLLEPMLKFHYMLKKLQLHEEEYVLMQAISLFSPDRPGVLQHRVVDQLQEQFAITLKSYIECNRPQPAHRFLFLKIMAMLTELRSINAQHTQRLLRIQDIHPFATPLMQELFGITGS
How it was run: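 Reporter HepG2 cells expressing PXR-Luc are cultured in charcoal-stripped FBS (5%), treated with compounds for 24 hr at 37 C, and assayed by ONE-Glo luminescence after 30 min at room temperature.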

[10] = molecular target: Cytochrome P450 2D6 (Homo sapiens) (UniProt P10635); assay: Cytochrome P450 Family 2 Subfamily D Member 6 (CYP2D6) small molecule antagonists: luciferase reporter qHTS assay (AID 1671196); further: series mostly up to about 120 µM; nearly all actives have a fitted effect of over 50% in size
Sequence of Cytochrome P450 2D6 (Homo sapiens) (P10635 whole entry, looked up): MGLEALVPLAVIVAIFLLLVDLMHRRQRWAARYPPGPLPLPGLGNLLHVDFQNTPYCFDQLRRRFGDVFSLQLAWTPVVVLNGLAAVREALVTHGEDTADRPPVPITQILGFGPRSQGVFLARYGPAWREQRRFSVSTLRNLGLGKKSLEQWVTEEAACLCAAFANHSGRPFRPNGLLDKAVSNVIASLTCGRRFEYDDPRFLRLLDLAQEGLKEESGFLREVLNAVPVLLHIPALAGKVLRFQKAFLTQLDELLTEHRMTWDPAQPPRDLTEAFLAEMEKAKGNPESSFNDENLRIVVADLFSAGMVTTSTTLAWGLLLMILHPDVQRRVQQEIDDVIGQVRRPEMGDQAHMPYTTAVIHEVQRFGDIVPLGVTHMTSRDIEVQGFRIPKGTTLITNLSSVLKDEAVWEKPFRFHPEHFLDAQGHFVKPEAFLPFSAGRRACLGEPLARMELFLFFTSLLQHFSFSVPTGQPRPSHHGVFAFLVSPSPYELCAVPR
How it was run: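 Test chemicals meet CYP2D6 plus proluciferin substrate (10 min, RT); NADPH regenerating solution then drives turnover for 1 h. Detection reagent halts the reaction; luminescence measured after 20 min.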

[11] = molecular target: Cytochrome P450 2C19 (Homo sapiens) (UniProt P33261); assay: Cytochrome P450 Family 2 Subfamily C Member 19 (CYP2C19) small molecule antagonists: luciferase reporter qHTS assay (AID 1671197); further: nearly all actives have a fitted effect of over 65% in size; further: potency means the concentration at half of the fitted maximal effect; on activity change, negative = inhibition: series mostly up to about 120 µM
Sequence of Cytochrome P450 2C19 (Homo sapiens) (P33261 whole entry, looked up): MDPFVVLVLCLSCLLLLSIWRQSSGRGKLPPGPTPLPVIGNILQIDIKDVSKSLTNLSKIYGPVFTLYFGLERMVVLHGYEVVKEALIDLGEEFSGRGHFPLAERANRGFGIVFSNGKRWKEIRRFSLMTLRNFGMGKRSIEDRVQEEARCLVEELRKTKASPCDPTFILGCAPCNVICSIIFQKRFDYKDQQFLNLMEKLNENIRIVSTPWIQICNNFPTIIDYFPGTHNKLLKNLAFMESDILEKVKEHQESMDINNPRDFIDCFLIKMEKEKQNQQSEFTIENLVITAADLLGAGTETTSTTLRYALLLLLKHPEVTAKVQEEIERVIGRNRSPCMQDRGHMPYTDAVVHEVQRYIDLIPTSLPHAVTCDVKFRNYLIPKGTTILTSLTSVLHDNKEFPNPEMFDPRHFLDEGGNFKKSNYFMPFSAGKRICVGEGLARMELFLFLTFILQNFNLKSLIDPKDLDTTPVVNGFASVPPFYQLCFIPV
How it was run: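 P450-Glo CYP2C19 screening system; proluciferin substrate; DMSO compound stocks; 10 min RT preincubation; NADPH regeneration, 1 h at 37C; luciferin detection reagent, 20 min RT; luminescence as RLU.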

[12] = molecular target: Cytochrome P450 2C9 (Homo sapiens) (UniProt P11712); assay: Cytochrome P450 Family 2 Subfamily C Member 9 (CYP2C9) small molecule antagonists: luciferase reporter qHTS assay (AID 1671198); further: nearly all actives have a fitted effect of over 50% in size; further: potency means the concentration at half of the fitted maximal effect; on activity change, negative = inhibition: series mostly up to about 120 µM
Sequence of Cytochrome P450 2C9 (Homo sapiens) (P11712 whole entry, looked up): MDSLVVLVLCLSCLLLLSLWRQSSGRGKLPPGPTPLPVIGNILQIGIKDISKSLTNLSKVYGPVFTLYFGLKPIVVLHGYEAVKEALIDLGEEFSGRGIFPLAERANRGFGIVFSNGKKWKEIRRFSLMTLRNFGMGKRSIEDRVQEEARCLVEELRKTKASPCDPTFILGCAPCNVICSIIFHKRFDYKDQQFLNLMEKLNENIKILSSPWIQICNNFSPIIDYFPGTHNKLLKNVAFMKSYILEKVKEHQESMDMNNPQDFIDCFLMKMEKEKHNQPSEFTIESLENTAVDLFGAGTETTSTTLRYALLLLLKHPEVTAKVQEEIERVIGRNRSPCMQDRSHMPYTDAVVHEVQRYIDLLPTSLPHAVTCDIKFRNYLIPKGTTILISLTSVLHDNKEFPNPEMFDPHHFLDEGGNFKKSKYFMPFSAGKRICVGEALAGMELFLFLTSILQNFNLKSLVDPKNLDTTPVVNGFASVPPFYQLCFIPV
How it was run: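 Enzyme-substrate mix preincubated with compound 10 min at room temperature; reaction started with NADPH regeneration solution, 1 h 37C. Luminescent luciferin product read after 20 min detection reagent.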

[13] = molecular target: Cytochrome P450 1A2 (Homo sapiens) (UniProt P05177); assay: Cytochrome P450 Family 1 Subfamily A Member 2 (CYP1A2) small molecule antagonists: luciferase reporter qHTS assay (AID 1671199); further: series mostly up to about 120 µM; nearly all actives have a fitted effect of over 50% in size
Sequence of Cytochrome P450 1A2 (Homo sapiens) (P05177 whole entry, looked up): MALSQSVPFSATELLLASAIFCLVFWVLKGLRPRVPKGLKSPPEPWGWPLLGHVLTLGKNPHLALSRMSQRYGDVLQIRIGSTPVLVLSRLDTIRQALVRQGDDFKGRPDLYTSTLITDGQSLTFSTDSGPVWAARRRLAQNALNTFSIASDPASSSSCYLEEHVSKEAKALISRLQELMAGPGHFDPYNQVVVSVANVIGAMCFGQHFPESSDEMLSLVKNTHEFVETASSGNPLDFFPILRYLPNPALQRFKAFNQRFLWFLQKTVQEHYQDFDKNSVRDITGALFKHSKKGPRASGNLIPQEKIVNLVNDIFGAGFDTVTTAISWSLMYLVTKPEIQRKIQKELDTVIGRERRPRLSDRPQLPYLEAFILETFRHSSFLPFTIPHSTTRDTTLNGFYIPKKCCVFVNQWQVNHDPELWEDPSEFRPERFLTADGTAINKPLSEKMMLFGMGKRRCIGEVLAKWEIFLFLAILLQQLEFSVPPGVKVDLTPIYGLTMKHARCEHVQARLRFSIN
How it was run: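 Steps: enzyme-substrate mix dispensed; test compounds and furafylline control pinned in; 10 min room temperature; NADPH regeneration solution added, 1 h; reaction stopped with luciferin detection reagent; luminescence read after 20 min.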

[14] = molecular target: Voltage-gated inwardly rectifying potassium channel KCNH2 (Homo sapiens) (UniProt Q12809); assay: Human Ether-a-go-go-Related Gene (hERG) channel small molecule antagonists: fluorescence cell-based qHTS assay (AID 1671200)
Sequence of Voltage-gated inwardly rectifying potassium channel KCNH2 (Homo sapiens) (Q12809 whole entry, looked up): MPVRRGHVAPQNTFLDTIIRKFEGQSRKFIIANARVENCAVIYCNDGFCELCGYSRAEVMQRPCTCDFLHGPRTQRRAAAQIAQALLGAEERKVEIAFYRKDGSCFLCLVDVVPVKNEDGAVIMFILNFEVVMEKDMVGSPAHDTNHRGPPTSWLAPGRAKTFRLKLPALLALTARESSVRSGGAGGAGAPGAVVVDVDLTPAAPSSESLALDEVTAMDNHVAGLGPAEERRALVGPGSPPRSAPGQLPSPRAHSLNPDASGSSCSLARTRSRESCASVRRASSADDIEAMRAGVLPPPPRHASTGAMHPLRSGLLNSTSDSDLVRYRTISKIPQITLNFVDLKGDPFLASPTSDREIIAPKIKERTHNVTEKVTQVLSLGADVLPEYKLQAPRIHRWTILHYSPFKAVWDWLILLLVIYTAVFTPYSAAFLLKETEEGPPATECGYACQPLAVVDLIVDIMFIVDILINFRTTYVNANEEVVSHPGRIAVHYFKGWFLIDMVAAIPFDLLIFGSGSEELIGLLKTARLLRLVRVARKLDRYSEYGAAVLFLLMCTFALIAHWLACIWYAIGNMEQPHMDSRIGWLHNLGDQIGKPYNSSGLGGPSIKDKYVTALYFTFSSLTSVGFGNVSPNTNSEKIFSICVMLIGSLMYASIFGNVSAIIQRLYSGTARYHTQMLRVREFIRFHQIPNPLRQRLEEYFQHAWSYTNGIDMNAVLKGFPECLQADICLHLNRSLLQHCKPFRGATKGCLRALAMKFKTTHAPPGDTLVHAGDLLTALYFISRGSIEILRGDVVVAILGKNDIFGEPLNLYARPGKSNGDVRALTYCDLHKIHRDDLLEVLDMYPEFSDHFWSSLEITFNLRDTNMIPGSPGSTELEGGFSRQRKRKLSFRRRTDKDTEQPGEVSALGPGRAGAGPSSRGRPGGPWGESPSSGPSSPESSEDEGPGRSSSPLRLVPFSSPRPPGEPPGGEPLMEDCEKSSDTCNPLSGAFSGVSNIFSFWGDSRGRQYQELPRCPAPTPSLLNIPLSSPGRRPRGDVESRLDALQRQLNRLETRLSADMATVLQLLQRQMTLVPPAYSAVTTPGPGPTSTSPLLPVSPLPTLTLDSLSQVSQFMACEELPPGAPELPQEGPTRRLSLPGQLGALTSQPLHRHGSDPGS
How it was run: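 Kinetic two-minute fluorescence traces, sampled at 1 s, were collected following thallium stimulus of U2OS cells (1000 per well) that had been cultured overnight at 37 C and loaded with FluxOR II.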

[15] = molecular target: Cytochrome P450 3A4 (Homo sapiens) (UniProt P08684); assay: Cytochrome P450 Family 3 Subfamily A Member 4 (CYP3A4) small molecule antagonists: luciferase reporter qHTS assay (AID 1671201); further: nearly all actives have a fitted effect of over 50% in size; further: potency means the concentration at half of the fitted maximal effect; on activity change, negative = inhibition: series mostly up to about 120 µM
Sequence of Cytochrome P450 3A4 (Homo sapiens) (P08684 whole entry, looked up): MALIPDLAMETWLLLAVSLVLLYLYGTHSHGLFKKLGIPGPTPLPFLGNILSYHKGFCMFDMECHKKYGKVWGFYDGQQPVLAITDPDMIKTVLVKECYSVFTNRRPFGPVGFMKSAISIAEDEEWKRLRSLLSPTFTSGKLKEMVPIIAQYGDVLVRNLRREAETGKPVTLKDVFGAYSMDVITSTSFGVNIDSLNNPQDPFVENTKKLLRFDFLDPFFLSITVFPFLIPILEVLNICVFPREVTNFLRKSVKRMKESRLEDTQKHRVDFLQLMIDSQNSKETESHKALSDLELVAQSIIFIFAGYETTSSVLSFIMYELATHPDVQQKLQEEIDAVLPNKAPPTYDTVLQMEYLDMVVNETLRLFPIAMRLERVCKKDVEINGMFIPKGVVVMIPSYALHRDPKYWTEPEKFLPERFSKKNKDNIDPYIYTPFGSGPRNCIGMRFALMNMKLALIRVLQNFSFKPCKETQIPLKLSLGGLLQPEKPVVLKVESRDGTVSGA
How it was run: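 Proluciferin-to-luciferin conversion by CYP3A4, NADPH-regenerated, 1 h RT; luminescence read as RLU. Ketoconazole as control.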

[16] = qHTS assay to identify small molecule agonists of the TGF-beta/Smad signaling pathway - cell viability counter screen (AID 1346829); further: top concentration of the series differs between compounds; nearly all actives have a fitted effect of over 45% in size
How it was run: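 Compound-treated SBE-bla HEK 293T cells (5 hr, 37 C) were assessed for viability with CellTiter-Glo in parallel with the reporter read.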

[17] = molecular target: Nuclear receptor subfamily 1 group I member 2 (Rattus norvegicus) (UniProt Q9R1A7); assay: Rat pregnane X receptor (rPXR) activation by small molecules, qHTS assay (AID 1346983); details: rPXR luciferase reporter cells, One-Glo luminescence, 24 h; active compounds read high; further: nearly all actives have a fitted effect of over 20% in size
Sequence of Nuclear receptor subfamily 1 group I member 2 (Rattus norvegicus) (Q9R1A7 whole entry, looked up): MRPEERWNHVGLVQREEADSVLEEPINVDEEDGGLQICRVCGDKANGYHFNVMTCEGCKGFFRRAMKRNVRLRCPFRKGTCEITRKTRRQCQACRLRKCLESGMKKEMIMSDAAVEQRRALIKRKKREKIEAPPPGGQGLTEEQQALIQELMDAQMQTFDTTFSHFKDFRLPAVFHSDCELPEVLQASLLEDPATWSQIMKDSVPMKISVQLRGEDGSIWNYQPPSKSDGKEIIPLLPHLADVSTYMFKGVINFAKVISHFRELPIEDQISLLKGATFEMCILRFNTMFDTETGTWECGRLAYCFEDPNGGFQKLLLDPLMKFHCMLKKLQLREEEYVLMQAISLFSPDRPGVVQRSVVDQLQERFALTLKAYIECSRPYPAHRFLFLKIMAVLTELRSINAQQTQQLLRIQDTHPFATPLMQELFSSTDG
How it was run: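 Luminescent readout (One-Glo luciferase, 30 min room temperature) followed 24 hr compound treatment at 37 C of rPXR cells plated 2,000 per well and preincubated 5hr; qHTS format with compounds delivered in DMSO.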

[18] = molecular target: Nuclear receptor subfamily 1 group I member 2 (Homo sapiens) (UniProt O75469); assay: CYP3A4 induction through human pregnane X receptor (PXR) by small molecules, qHTS assay (AID 1346984); further: nearly all actives have a fitted effect of over 40% in size
How it was run: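 Induction measured in HepG2-based DPX-2 cells co-expressing human PXR and a CYP3A4 promoter-driven luciferase. After a 24-hour compound exposure, cells received CYP3A4 luciferin substrate at 3uM final for 3 hours, and light output was then recorded.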

[19] = molecular target: Nuclear receptor subfamily 1 group I member 2 (Homo sapiens) (UniProt O75469); assay: Human pregnane X receptor (PXR) activation by small molecules, qHTS assay (AID 1346985); further: nearly all actives have a fitted effect of over 40% in size
How it was run: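 DPX-2 cells (HepG2 co-transfected with a PXR response element and a CYP3A4-promoter luciferase construct) were seeded at 2,000 per well, rested 5 hr at 37C, then exposed to DMSO-dissolved compounds for 24 hr. Activation was read as luciferase luminescence.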

Which outcome [1] does the source give for `CCCCCCCCCCOC(C)=O` here?
Its outcome is “inactive”.

And the outcome [2]?
The outcome was “inactive”.

What about the outcome [3] of the same molecule?
Its outcome is “inactive”.

And the outcome [4]?
The outcome was “inactive”.

And the outcome [5]?
The outcome was “inactive”.

What about the Potency [6] of the same molecule?
The Potency was “inactive”.

What about the outcome [7] of the same molecule?
Its outcome is “inactive”.

And the outcome [8]?
The outcome was “inactive”.

What about the Potency [9] of the same molecule?
Its Potency is “inactive”.

What about the Potency [10] of the same molecule?
Its Potency is “inactive”.

And the Potency [11]?
Its Potency is “inactive”.

What about the Potency [12] of the same molecule?
The Potency was “inactive”.

What about the Potency [13] of the same molecule?
The Potency was “inactive”.

And the Potency [14]?
The Potency was “inactive”.

And the Potency [15]?
Its Potency is “inactive”.

What does the source list for `CC1CC(=O)CC(C)(C)C1` (stereo unspecified)?
outcome [16]: inactive; outcome [1]: inactive; outcome [4]: inactive; outcome [5]: inactive; Potency [6]: inactive; outcome [7]: inactive; outcome [8]: inactive; Potency [9]: inactive; Potency [10]: inactive; Potency [11]: inactive; Potency [12]: inactive; Potency [14]: inactive; Potency [15]: inactive

For `COC(=O)CCCCC(=O)O`, which outcome [16] is on record?
Its outcome is “inactive”.

And the outcome [1]?
The outcome was “inactive”.

And the outcome [4]?
Its outcome is “inactive”.

And the outcome [5]?
Its outcome is “inactive”.

And the Potency [6]?
The Potency was “inactive”.

What about the outcome [7] of the same molecule?
Its outcome is “inactive”.

What about the outcome [8] of the same molecule?
The outcome was “inactive”.

What about the Potency [9] of the same molecule?
The Potency was “inactive”.

And the Potency [10]?
Its Potency is “inactive”.

And the Potency [11]?
The Potency was “inactive”.

And the Potency [12]?
Its Potency is “inactive”.

And the Potency [14]?
Its Potency is “inactive”.

And the Potency [15]?
The Potency was “inactive”.

Which results are given for `C=C(C)c1cccc(C(C)(C)N=C=O)c1`?
outcome [16]: inactive; outcome [1]: inactive; outcome [4]: inactive; outcome [5]: inactive; Potency [6]: inactive; outcome [7]: inactive; outcome [8]: inactive; Potency [9]: 4.33 µM (active); Potency [11]: 17.8 µM (active); Potency [12]: 15.9 µM (active); Potency [14]: inactive; Potency [15]: 2.83 µM (active)

What does the source list for `CSc1cnccn1`?
outcome [16]: inactive; outcome [1]: inactive; outcome [5]: inactive; Potency [6]: inactive; outcome [7]: inactive; outcome [8]: inactive; Potency [9]: inactive; Potency [10]: inactive; Potency [11]: inactive; Potency [12]: inactive; Potency [13]: inactive; Potency [14]: inactive; Potency [15]: inactive

For `CCCCCCCCCCCCCCCCCC#N`, which outcome [16] is on record?
Its outcome is “inactive”.

And the outcome [1]?
Its outcome is “inactive”.

What about the outcome [4] of the same molecule?
Its outcome is “inactive”.

And the outcome [5]?
Its outcome is “inactive”.

What about the Potency [6] of the same molecule?
Its Potency is “inactive”.

And the outcome [7]?
Its outcome is “inactive”.

What about the outcome [8] of the same molecule?
Its outcome is “inactive”.

And the Potency [9]?
The Potency was “inactive”.

And the Potency [10]?
The Potency was “inactive”.

What about the Potency [12] of the same molecule?
The Potency was “inactive”.

And the Potency [13]?
The Potency was “inactive”.

What about the Potency [14] of the same molecule?
Its Potency is “inactive”.

What about the Potency [15] of the same molecule?
The Potency was “inactive”.

Which outcome [16] does the source give for `CCCc1ccc(O)cc1` here?
Its outcome is “inactive”.

And the outcome [1]?
Its outcome is “inactive”.

And the outcome [4]?
Its outcome is “inactive”.

And the outcome [5]?
Its outcome is “inactive”.

And the Potency [6]?
The Potency was “inactive”.

What about the outcome [7] of the same molecule?
Its outcome is “inactive”.

What about the outcome [8] of the same molecule?
The outcome was “inactive”.

What about the Potency [9] of the same molecule?
Its Potency is “inactive”.

And the Potency [14]?
The Potency was “inactive”.

What about the Potency [15] of the same molecule?
Its Potency is “inactive”.

What does the source list for `O=S(=O)(O)c1ccc2c(N=Nc3ccc(S(=O)(=O)O)c4ccccc34)c(O)c(S(=O)(=O)O)cc2c1`?
activity change, negative = cytotoxicity [16]: 12.6% [at 6.97 µM]; activation [1]: 0.897% [at 6.97 µM]; caspase activation [5]: -0.326% [at 8.39 µM]; caspase-3/7 activation [7]: -0.308% [at 8.39 µM]; activation [9]: 1.28% [at 8.39 µM]; max activation [17]: -9.86%; Potency [18]: inactive; Potency [19]: inactive; activity change, negative = inhibition [10]: -11.1% [at 10.5 µM]; activity change, negative = inhibition [11]: -14.2% [at 10.5 µM]; activity change, negative = inhibition [12]: -3.9% [at 10.5 µM]; activity change, negative = inhibition [14]: 1.92% [at 6.97 µM]

For `Cc1ccnc(N)c1`, which outcome [16] is on record?
The outcome was “inactive”.

What about the outcome [1] of the same molecule?
Its outcome is “inactive”.

What about the outcome [5] of the same molecule?
Its outcome is “inactive”.

What about the outcome [7] of the same molecule?
Its outcome is “inactive”.

What about the Potency [9] of the same molecule?
The Potency was “inactive”.

And the Potency [10]?
The Potency was “inactive”.

What about the Potency [11] of the same molecule?
The Potency was “inactive”.

What about the Potency [12] of the same molecule?
The Potency was “inactive”.

And the Potency [13]?
Its Potency is “inactive”.

And the Potency [14]?
The Potency was “inactive”.

What about the Potency [15] of the same molecule?
Its Potency is “inactive”.

What does the source list for `CCNC(=O)NCc1cccc(Cl)c1`?
outcome [16]: inactive; outcome [1]: inactive; outcome [5]: inactive; Potency [6]: inactive; outcome [7]: inactive; outcome [8]: inactive; Potency [9]: inactive; max activation [17]: -1.55%; Potency [18]: inactive; Potency [19]: inactive; Potency [10]: inactive; Potency [11]: inactive; Potency [12]: inactive; Potency [14]: inactive
